{"source": "ChEMBL document CHEMBL1201862", "about": "“PubChem BioAssay data set” (2004)", "test_system": "KM-20L2", "test": "NCI tumour cell line growth inhibition, 48 h", "note": "Results with a measured potency or affinity are listed apart. Only a part of the results of these assays is listed, not drawn at random.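 Where inhibition never reached the appropriate level, the endpoint shown equals the highest concentration tested. Otherwise, values were interpolated linearly from a five-concentration, 48-hour dose response in 96-well plates. Abbreviation: GI50, concentration required for 50% inhibition of growth.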"}
{"substance": "CADMIUM DICHLORIDE, CHEMBL1458880", "values": [{"measurement": "GI50", "result": 100, "unit": "µM"}]}
